Laboratory results taken from PubChem BioAssay (NCI).
About 79,000 compounds went through this panel and 15% of them were active in at least one assay; those are over-represented in the sample as a whole. Calls of active or inactive are those of the source. Cut-off read from the data, not from the text of the source: active = growth inhibition above about 70%; inactive = the rest.

Columns and labels:
[1] = NCI Yeast Anticancer Drug Screen. Data for the sgs1 strain (AID 173);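 note: 0% = growth of vehicle-only control cultures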; conditions: S. cerevisiae sgs1 mutant, hits give high values
Method in brief: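 Each compound was added to cultures of the altered yeast strain. Growth was recorded, and inhibition was derived by comparison with vehicle controls.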

[2] = NCI Yeast Anticancer Drug Screen. Data for the mlh1 rad18 strain (AID 175); conditions: S. cerevisiae mlh1 rad18 strain growth inhibition, hits give high values
Method in brief: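 Genetically defined yeast (DNA repair-deficient) exposed to compounds; growth inhibition determined relative to vehicle.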

[3] = NCI Yeast Anticancer Drug Screen. Data for the rad18 strain (AID 177); conditions: S. cerevisiae rad18 mutant growth inhibition, hits give high values
Method in brief: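 Vehicle-treated cultures served as the baseline for scoring compound-induced growth inhibition in DNA-repair-mutant yeast.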

[4] = NCI Yeast Anticancer Drug Screen. Data for the rad52 strain (AID 147);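 note: 0% = growth of vehicle-treated control cultures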; conditions: S. cerevisiae rad52 mutant growth inhibition, hits give high values
Method in brief: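 The repair-mutant yeast strain was incubated with compounds, then growth was read and inhibition derived relative to vehicle.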

[5] = NCI Yeast Anticancer Drug Screen. Data for the wt1 strain (AID 149);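 note: 0% = growth of vehicle-treated wt1 cultures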; conditions: S. cerevisiae wt1 strain (SPY 50644) growth inhibition, hits give high values
Method in brief: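 Readout: yeast growth inhibition, normalised to vehicle controls, in the wt1 strain exposed to test compounds.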

[6] = NCI Yeast Anticancer Drug Screen. Data for the rad50EPP+ strain (AID 151);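 note: 0% = growth of vehicle-treated control cultures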; conditions: S. cerevisiae rad50 mutant strain, hits give high values
Method in brief: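 Vehicle-normalised growth inhibition; rad50EPP+ yeast strain, altered in DNA damage repair, compound-treated.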

[7] = NCI Yeast Anticancer Drug Screen. Data for the rad50 strain (AID 155);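 note: 0% = growth of vehicle-only cultures of the same strain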; conditions: S. cerevisiae rad50 strain growth inhibition, hits give high values
Method in brief: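 Compounds were tested on a yeast strain with an engineered DNA damage repair alteration; the reported value is growth inhibition normalised to vehicle treatment.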

[8] = NCI Yeast Anticancer Drug Screen. Data for the mec2-1 strain (AID 157); conditions: S. cerevisiae mec2-1 strain, hits give high values
Method in brief: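 Mutant yeast (mec2-1) grown with compound; growth inhibition relative to vehicle control reported.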

[9] = NCI Yeast Anticancer Drug Screen. Data for the rad14 strain (AID 159);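 note: 0% = growth of vehicle-treated control cultures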; conditions: S. cerevisiae rad14 strain growth inhibition, hits give high values
Method in brief: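 Compound-treated yeast with a defined DNA-repair lesion; growth inhibition normalised to vehicle-treated cultures.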

[10] = NCI Yeast Anticancer Drug Screen. Data for the sgs1 mgt1 strain (AID 161);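 note: 0% = growth of cultures given vehicle only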; conditions: S. cerevisiae sgs1 mgt1 strain, hits give high values
Method in brief: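 Yeast cells carrying a defined DNA-repair defect were exposed to test compounds. Growth inhibition was measured relative to vehicle-treated controls.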

[11] = NCI Yeast Anticancer Drug Screen. Data for the CLN2oe strain (AID 163);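 note: 0% = growth of vehicle-only control cultures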; conditions: S. cerevisiae CLN2oe strain, hits give high values
Method in brief: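 Compounds are applied to yeast harbouring a defined cell-cycle control change; reduced growth compared with vehicle-treated controls gives the value.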

[12] = NCI Yeast Anticancer Drug Screen. Data for the cln2 rad14 strain (AID 165);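 note: 0% = growth equal to vehicle treated cultures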; conditions: S. cerevisiae cln2 rad14 strain, hits give high values
Method in brief: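 Readout is yeast growth inhibition versus vehicle-treated controls, using a strain with cln2 and rad14 alterations exposed to compound.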

[13] = NCI Yeast Anticancer Drug Screen. Data for the bub3 strain (AID 167); conditions: S. cerevisiae bub3 mutant strain, hits give high values
Method in brief: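 Growth of a checkpoint-deficient yeast mutant is measured after compound exposure. Values represent inhibition relative to vehicle.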

[14] = NCI Yeast Anticancer Drug Screen. Data for the wt2 strain (AID 169);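 note: 0% = growth of vehicle-treated yeast cultures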; conditions: S. cerevisiae wt2 strain growth inhibition, hits give high values
Method in brief: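 Against vehicle-treated controls, the growth of yeast exposed to each compound was compared, and the inhibition was recorded.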

[15] = at 5.0 µM (retest, dose inferred, filed as 0.5)
[16] = at 50.0 µM (retest, dose inferred, filed as 5.0)

Measured: growth inhibition

Cc1c2cc[n+](CCN3CCCCC3)cc2c(C)c2c1[nH]c1ccc(O)cc12
inactive: [1]; at 1.2 µM -1% | [1]; at 3.7 µM -2% | [1]; at 11.0 µM 1% | [1]; at 33.0 µM 12% | [2]; [15] 3% | [2]; [16] 25% | [3]; at 1.2 µM -2% | [3]; at 3.7 µM -5% | [3]; at 11.0 µM -4% | [3]; at 33.0 µM -4% | [3]; at 100.0 µM 41%
active: [1]; at 100.0 µM 94% | [2]; at 50.0 µM 81.8%

CCCCCC#CCOC(=O)C(=[N+]=[N-])P(=O)(c1ccccc1)c1ccccc1
active: [4]; at 100.0 µM 96% | [5]; at 100.0 µM 96% | [7]; [16] 94% | [7]; at 50.0 µM 87.8% | [7]; at 100.0 µM 95% | [8]; [16] 97% | [8]; at 50.0 µM 90.5% | [8]; at 100.0 µM 95% | [9]; at 100.0 µM 94% | [10]; at 50.0 µM 90.8% | [11]; at 100.0 µM 96% | [12]; [16] 96% | [12]; at 50.0 µM 86.7% | [13]; [16] 95% | [13]; at 50.0 µM 89.3% | [13]; at 100.0 µM 95% | [14]; at 100.0 µM 97% | [1]; at 100.0 µM 98% | [2]; [16] 96% | [2]; at 50.0 µM 87% | [3]; at 100.0 µM 96%
inactive: [4]; at 1.2 µM 7% | [4]; at 3.7 µM 16% | [4]; at 11.0 µM 7% | [4]; at 33.0 µM 10% | [5]; at 1.2 µM 3% | [5]; at 3.7 µM -2% | [5]; at 11.0 µM 3% | [5]; at 33.0 µM -2% | [6]; at 1.2 µM 21% | [6]; at 3.7 µM 13% | [6]; at 11.0 µM 26% | [6]; at 33.0 µM 14% | [6]; at 100.0 µM 6% | [7]; at 1.2 µM 14% | [7]; at 3.7 µM 21% | [7]; [15] -6% | [7]; at 11.0 µM 13% | [7]; at 33.0 µM 13% | [8]; at 1.2 µM 11% | [8]; at 3.7 µM 7% | [8]; [15] -6% | [8]; at 11.0 µM -3% | [8]; at 33.0 µM -4% | [9]; at 1.2 µM -11% | [9]; at 3.7 µM -6% | [9]; at 11.0 µM -9% | [9]; at 33.0 µM -6% | [10]; [15] 8% | [10]; [16] 46% | [11]; at 1.2 µM 7% | [11]; at 3.7 µM 5% | [11]; at 11.0 µM 9% | [11]; at 33.0 µM -1% | [12]; [15] 37% | [13]; at 1.2 µM 1% | [13]; at 3.7 µM 0% | [13]; [15] 8% | [13]; at 11.0 µM -23% | [13]; at 33.0 µM -23% | [14]; at 1.2 µM 4% | [14]; at 3.7 µM 10% | [14]; at 11.0 µM 5% | [14]; at 33.0 µM 5% | [1]; at 1.2 µM 17% | [1]; at 3.7 µM 21% | [1]; at 11.0 µM 15% | [1]; at 33.0 µM 16% | [2]; [15] 22% | [3]; at 1.2 µM 7% | [3]; at 3.7 µM 8% | [3]; at 11.0 µM 7% | [3]; at 33.0 µM 14%
